Records with an inconclusive call do not appear. A call without a number means that no potency is given here. Values without a mark were called inactive. The source made the active and inactive calls. The call rests on the fitted dose curve; in most records, active means well fitted cell-killing curve with a large enough effect in the repeat runs; inconclusive means weak or mixed curves, or effect the other way; inactive means flat fitted curve, though single readings scatter.
Assay: qHTS RealTime-Glo MT Cell Viability Assay in HEK293 cells - 8 hour (AID 1224887); further: nearly all actives have a fitted effect of over 50% in size; on activity change, negative = cytotoxicity: top concentration of the series differs between compounds
Conditions: RealTime-Glo luminescence; series mostly up to 76.8 µM
Source text: U.S. Tox21 Program National Center for Advancing Translational Sciences [NCATS] NIH Chemical Genomics Center [NCGC] U.S. Environmental Protection Agency [EPA] National Institutes of Environmental Health Sciences [NIEHS] National Toxicology Program [NTP] U.S. Food and Drug Administration [FDA] Tox21 Assay Overview: Measure of cell viability is critical in the cell-base assay. Analysis of cell viability is necessary for the characterization of cell responses to cytotoxic drugs and environmental stress. A RealTime-Glo MT Cell Viability Assay to monitor cell viability in real time of continues cell culture during 40 hours of compound treatment was used to screen Tox21 10K library compounds in Hek293 cells. The RealTime-Glo MT Cell Viability Assay is a nonlytic, homogeneous, bioluminescent method to measure cell viability in real time using a simple, plate-based method. The assay involves adding NanoLuc luciferase and a cell-permeant prosubstrate to cells in culture. Viable cells reduce the proprietary prosubstrate to generate a substrate for NanoLuc luciferase. This substrate diffuses from cells into the surrounding culture medium, where it is rapidly used by the NanoLuc Enzyme to produce a luminescent signal. The signal correlates with the number of viable cells, making the assay well suited for cytotoxicity studies.
Tox21 Assay Protocol Summary: The mixture of Hek293 cell suspension and reagents were dispensed at 600cells/6 ul/well in 1536-well tissue culture treated black solid bottom plates using a Multidrop dispenser. After the assay plates were incubated at a 37 C/5% CO2 incubator for 5 hours, 23 nL of compounds dissolved in DMSO, positive and negative controls was transferred to the assay plate by a pintool work station. The plates were incubated at 37 C for 40 hours. The luminescence intensity were measured at 0h, 8h, 16h, 24h, 32h and 40h time points using ViewLux plate reader during compound treatment.
Potency means the concentration at half of the fitted maximal effect.

| SMILES | Potency | activity change, negative = cytotoxicity |
| --- | --- | --- |
| CCN(CC)c1ccc(C(=C2C=CC(=[N+](CC)CC)C=C2)c2cc(S(=O)(=O)O)ccc2S(=O)(=O)[O-])cc1 | inactive | – |
| CCCCc1ncc(/C=C(\Cc2cccs2)C(=O)O)n1Cc1ccc(C(=O)O)cc1 | inactive | – |
| S=C([S-])NCCNC(=S)[S-].[Mn+2] | inactive | – |
| CCn1cc(C(=O)O)c(=O)c2cnc(N3CCNCC3)nc21 | inactive | – |
| CC1=CCCC(C)(C)C12CCC(C)O2 (stereo not given) | inactive | – |
| CN1C[C@H]2c3ccccc3Oc3ccc(Cl)cc3[C@@H]2C1 | inactive | – |
| COc1cc2c(cc1OC)C(C(C(=O)N(CCc1ccc(OC)c(OC)c1OC)CCc1ccc(OC)c(OC)c1OC)c1ccccc1)=NCC2 (stereo not given) | 3.01 µM (active) | – |
| C[N+]1(C)CCC(OC(=O)C(O)(c2ccccc2)C2CCCC2)C1 (stereo not given) | inactive | – |
| CC1OC(=O)C(C)OC1=O (stereo not given) | inactive | – |
| Cc1ccc(N=Nc2c(O)c(C(=O)O)cc3ccccc23)c(S(=O)(=O)O)c1 | inactive | – |
| CN(C)CCN(Cc1ccc(Cl)cc1)c1ccccn1 | inactive | – |
| COc1cc(C(=O)OCCCN2CCCN(CCCOC(=O)c3cc(OC)c(OC)c(OC)c3)CC2)cc(OC)c1OC | 9.52 µM (active) | – |
| CCCCCCOC(=O)NC(=N)c1ccc(NCc2nc3cc(C(=O)N(CCC(=O)OCC)c4ccccn4)ccc3n2C)cc1 | 9.52 µM (active) | – |
| CC[N+]1(CC)CCC(=C(c2ccccc2)c2ccccc2)C1C (stereo not given) | inactive | – |
| NCC(=O)O | – | 10.2% [at 15.8 µM] |
| CN1Cc2cc(C(=O)N3CCC(C4CCNCC4)CC3)ccc2NC(CC(=O)O)C1=O (stereo not given) | inactive | – |
| CCC(C)c1cc(C(C)(C)C)c(O)c(C(C)(C)C)c1 (stereo not given) | inactive | – |
| CCCCC1=NC2(CCCC2)C(=O)N1Cc1ccc(-c2ccccc2-c2nn[nH]n2)cc1 | inactive | – |
| CCc1cc(C2=C(C(=O)O)N(c3ccccc3C(F)(F)F)S(=O)(=O)c3ccccc32)cc2c1OCO2 | inactive | – |
| COc1ccc(C)cc1[N+](=O)[O-] | inactive | – |

| SMILES | Potency | activity change, negative = cytotoxicity |
| --- | --- | --- |
| C=C1[C@H]2CC[C@@H]3[C@H]2C(C)(C)CCC[C@]13C | inactive | – |
| CC(C)Nc1ccc(NC(C)C)c2c1C(=O)c1ccccc1C2=O | inactive | – |
| O=C(OCCc1ccccc1)c1ccccc1 | inactive | – |
| O=C(c1ccc(F)cc1)C1CCN(CCn2c(=S)[nH]c3ccccc3c2=O)CC1 | 4.77 µM (active) | – |
| NC(=O)C(c1ccccc1)(c1ccccc1)[C@@H]1CCN(CCc2ccc3c(c2)CCO3)C1 | inactive | – |
| CC(=O)[O][Al] | inactive | – |
| CCCC(=O)Nc1ccc(O)c(C(C)=O)c1 | inactive | – |
| CNCCCN1c2ccccc2CCc2ccccc21 | inactive | – |
| Cc1nn(C)c(Oc2ccccc2)c1/C=N/OCc1ccc(C(=O)OC(C)(C)C)cc1 | inactive | – |
| CN(C)c1ccc(/C=C/c2ccc([N+](=O)[O-])cc2)cc1 | – | -2.66% [at 6.97 µM] |
| O=CC1CC=CCC1 (stereo not given) | inactive | – |
| ClCCOCCOCCCl | inactive | – |
| CCC(=O)O[C@]1(C(=O)CCl)[C@@H](C)C[C@H]2[C@@H]3CCC4=CC(=O)C=C[C@]4(C)[C@@]3(F)[C@@H](O)C[C@@]21C | inactive | – |
| COC(C)OC | inactive | – |
| C[C@@H](c1ncncc1F)C(O)(Cn1cncn1)c1ccc(F)cc1F (stereo not given in full) | inactive | – |
| Cc1oc2c(NC(=O)c3c(Cl)cccc3Cl)cccc2c1C(C)(C)O | inactive | – |
| COC(C)(C)CCO | inactive | – |
| CCCCCCCCCc1ccc(OCCOCCO)cc1 | 3.25 µM (active) | – |
| O=C(Nc1ccccc1)c1ccccc1O | inactive | – |
| CCOC(=O)C1=C[C@]2(CC)CCCN3CCc4c(n1c1ccccc41)[C@@H]32 | inactive | – |

Reference: PubChem BioAssay (Tox21)
